Test results from PubChem BioAssay AID493185 (National Center for Advancing Translational Sciences (NCATS), 2011).
Active and inactive are the calls of the source. Where a call stands in place of a potency, no number is given. Calls come from the whole dose curve; as a rule, active = well fitted activation curve with a large enough effect; inconclusive = small, poorly fitted or top-dose-only effect; inactive = no such curve, though single readings can be large or run the other way.
Potency is the fitted concentration of half-maximal effect.

Assay: Counterscreen for Identifying a Potential Treatment of Ataxia-Telangiectasia: Hit Validation
Details: cell-free AlphaLISA/AlphaScreen artifact counterscreen, PBS only, no cells; series mostly up to 76.9 µM
In short: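 Cell-free AlphaLISA counterscreen: compounds (up to 76.7 uM final) in PBS with detection mix of anti-pKAP1 and anti-KAP1 antibodies on donor/acceptor beads plus lysis buffer, incubated 6 hr at 25C before AlphaScreen read.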
For `CN(Cc1ccccc1)C(=O)c1cccc(N2C(=O)C3CC=CCC3C2=O)c1` (stereo unspecified), the Potency was “inactive”.
With `Clc1cccc(CN2CCC(Cc3ccccc3)CC2)c1` the Potency was “inactive”.
In the case of `CCc1ccc(NC(=O)N[C@H](C(=O)O)C(C)CC)cc1` (stereo partly specified), the Potency is reported as “inactive”.
In the case of `C=C1CCC[C@]2(C)C[C@H]3OC(=O)C(CN4CCCCC4CO)[C@H]3CC12` (stereo partly specified), the Potency is reported as “inactive”.
In the case of `CC(=O)c1sc2nc(C)c3c(c2c1N)CCCC3`, the Potency is reported as 46.3 µM (active).
With `N#CCN1C(=O)C(=O)N(Cc2cccc(Cl)c2)C1=O` the Potency was “inactive”.
In the case of `Cn1cc(S(=O)(=O)Nc2ccc(OC(F)(F)F)cc2)c(=O)n(C)c1=O`, the Potency is reported as “inactive”.
For `CSc1nc(SCC(=O)O)c2c3c(sc2n1)COC(C)(C)C3`, the Potency was “inactive”.
In the case of `O=C(O)c1ccc(/C=C/c2nc3ccccc3c(=O)[nH]2)cc1`, the Potency is reported as “inactive”.
For `CNC(=O)Cc1csc2ccc(C)cc12`, the Potency was “inactive”.
For `O=C(CCCn1nnnc1CN1CCOCC1)N1CCC(c2ccc(F)cc2)C1` (stereo unspecified), the Potency was “inactive”.
In the case of `CC(=O)Nc1ccc(NC2=CC(=O)c3ccccc3C2=O)cc1`, the Potency is reported as “inactive”.
With `CC(C)OP(=O)(OC(C)C)C(O)c1ccc(N(C)C)cc1` (stereo unspecified) the Potency was “inactive”.
In the case of `CC(C)(C)n1nc2c(c1NC(=O)C1CC(=O)N(c3ccc(Cl)cc3)C1)CS(=O)(=O)C2` (stereo unspecified), the Potency is reported as “inactive”.
With `O=C(Nc1cnn(C23CC4CC(CC(C4)C2)C3)c1)c1cnn2cccnc12` the Potency was “inactive”.
In the case of `CCCc1ccc(S(=O)(=O)Nc2ccc(C)c(NS(C)(=O)=O)c2)cc1`, the Potency is reported as “inactive”.
For `CCn1c(N2CCN(CC(=O)c3c[nH]c4ccccc34)CC2)nc2c1c(=O)[nH]c(=O)n2C`, the Potency was “inactive”.
In the case of `CC(C)c1ccc(C(C(=O)NC2CCCCC2)N(C(=O)c2ccccn2)c2cccnc2)cc1` (stereo unspecified), the Potency is reported as “inactive”.
For `Cc1ccccc1OCC(=O)Nc1cccc(C(=O)O)c1`, the Potency was “inactive”.
With `CCc1nnc2n1N=C(c1cccc([N+](=O)[O-])c1)CS2` the Potency was “inactive”.
In the case of `CN(C)S(=O)(=O)c1ccc(NC(=O)c2ccc([N+](=O)[O-])cc2)cc1`, the Potency is reported as “inactive”.
